From PubChem BioAssay
IL-1B inflam inh: qHTS for Inhibitors of Inflammasome Signaling: IL-1-beta AlphaLISA Primary Screen. THP-1 LPS/ATP IL-1B secretion, AlphaLISA, 16 h; active compounds read low. activity change, % at 57.5 µM. hit rate 4.7% among 360,000; in the data active = activity change below about -50%; inconclusive = mostly about -30% to -49%; note: % is set by controls: 0 for no effect and ±100 for the full control effect
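THP-1 cells pretreated 1 hr with compounds (up to 57.5 uM final), then stimulated with LPS (250 ng/mL final) plus ATP (1.25 mM final); secreted IL-1B measured by AlphaLISA after 16 hr, decreased signal indicating inhibition.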
TDP1 block: qHTS Assay for Inhibitors of Tyrosyl-DNA Phosphodiesterase (TDP1). Tyrosyl-DNA phosphodiesterase 1 (Homo sapiens), Q9NUW8. recombinant TDP1, AlphaScreen DNA substrate cleavage. Potency, µM (highest dose often 130 µM), without a hit: top-dose activity change, negative = inhibition, most hits filed as inhibitors. hit rate 0.28% among 350,000; note: potency is the fitted concentration of half-maximal effect; % is set by controls: 0 for no effect and ±100 for the full control effect; nearly all actives have a fitted effect of over 40% in size
Target sequence (Q9NUW8 whole entry, looked up): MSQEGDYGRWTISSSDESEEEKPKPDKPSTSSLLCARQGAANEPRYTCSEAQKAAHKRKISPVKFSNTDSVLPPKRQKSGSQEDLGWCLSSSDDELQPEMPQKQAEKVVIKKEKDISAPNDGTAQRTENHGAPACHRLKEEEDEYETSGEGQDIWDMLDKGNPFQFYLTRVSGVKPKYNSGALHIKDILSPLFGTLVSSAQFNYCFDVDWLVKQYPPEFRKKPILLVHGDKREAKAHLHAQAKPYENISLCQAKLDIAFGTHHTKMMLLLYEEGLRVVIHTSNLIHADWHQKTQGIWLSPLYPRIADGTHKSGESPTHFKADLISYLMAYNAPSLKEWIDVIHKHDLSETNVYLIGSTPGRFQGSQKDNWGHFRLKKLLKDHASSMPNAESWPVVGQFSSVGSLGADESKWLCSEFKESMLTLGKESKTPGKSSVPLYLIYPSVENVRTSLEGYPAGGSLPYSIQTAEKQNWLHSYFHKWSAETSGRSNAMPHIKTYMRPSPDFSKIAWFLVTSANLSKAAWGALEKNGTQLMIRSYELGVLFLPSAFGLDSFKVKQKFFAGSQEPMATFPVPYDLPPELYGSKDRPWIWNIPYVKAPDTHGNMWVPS
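Enzyme-compound mixtures sat 15 min at room temperature, followed by a 5 min reaction with 15 nM final substrate and 10 min with AlphaScreen beads. Recombinant human Tdp1 was used at 1 nM final.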
TGFb inhibitor: qHTS for Inhibitors of TGF-b. hit rate 1.2% among 410,000. HepG2 CAGA-GFP TGF-b/SMAD3 reporter, GFP fluorescence, 18 h; TGF-beta stimulated, 500 pg/mL final. AID 588855, 2011. Potency, µM (titrated, usually from 46.1 µM), for inactives: top-dose activity, negative = inhibition, hits mostly inhibitors; note: potency is the fitted concentration of half-maximal effect; % is set by controls: 0 for no effect and ±100 for the full control effect; nearly all actives have a fitted effect of over 65% in size
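Read-out: total well GFP (ex488/em500-530) summed from mean per-cell fluorescence. Cells: HEPG2 CAGA-GFP, 1% FBS DMEM, 18 h at 37 degrees C with 500 pg/mL final TGF-beta. Unstimulated wells served as the full-inhibition control; stimulated DMSO wells = 0%.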
HepG2 tox: qHTS for Inhibitors of TGF-b: Cytotox Counterscreen | Potency, µM (titrated, usually from 46.1 µM), inactives show top-dose activity change, negative = cytotoxicity, actives largely listed as cytotoxic | hit rate 0.76% among 410,000 | HepG2 CAGA-GFP viability, ATP luminescence, 18 h; note: potency is the fitted concentration of half-maximal effect
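HepG2 CAGA-GFP cells (1000/well, DMEM with 1% FBS) received compound, then TGF-beta at 500 pg/mL final, and were incubated 18 hours at 37 degrees C. Viability was read by CellTiter-Glo luminescence. Media-only wells were set as complete cell-killing and DMSO as no toxicity.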
DT40 TDP1 no CPT: qHTS for Inhibitors of human tyrosyl-DNA phosphodiesterase 1 (TDP1): qHTS in cells in absence of CPT. DT40 Tdp1-/- hTDP1 cells, no CPT, ATP luminescence, 48 h. Potency, µM (doses to about 46.2 µM), without a hit: at the highest dose activity change, negative = growth inhibition, most hits filed as inhibitors. hit rate 15% among 420,000; note: potency is the fitted concentration of half-maximal effect; % is set by controls: 0 for no effect and ±100 for the full control effect; nearly all actives have a fitted effect of over 55% in size
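Camptothecin absent (DMSO only). Human TDP1-complemented DT40 knockout cells, 400 cells/well, 37 °C for minimum 48 hr; ATP measured via CellTiter-Glo, 30 min dark incubation, luminescence.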
TDP1 cell CPT: qHTS for Inhibitors of human tyrosyl-DNA phosphodiesterase 1 (TDP1): qHTS in cells in presence of CPT | chicken DT40 Tdp1-/-;hTDP1 cells + 20 nM CPT, ATP luminescence, 48 h | Potency, µM (series often up to 46.2 µM), without a hit: at the top dose activity change, negative = growth inhibition, most hits filed as inhibitors | hit rate 12% among 420,000 | AID 686979, 2013; note: potency is the fitted concentration of half-maximal effect; % is set by controls: 0 for no effect and ±100 for the full control effect; nearly all actives have a fitted effect of over 55% in size
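Chicken DT40 Tdp1-/- cells stably complemented with human TDP1 were seeded at 400 cells/well in medium containing 20 nM camptothecin, exposed to pin-transferred compounds, and grown at 37 °C for at least 48 hr. Viability was read as ATP luminescence.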
Active calls of the source: *; ? = inconclusive; nt = no result given; ! = not active in a repeat; [ ] = dose if it differs, or a comment. A selection: hits, their analogues and other compounds. The true share with any hit is near 19%. Unless noted, calls come from the whole dose curve; as a rule, active = well fitted curve in the direction sought with a large enough effect; inconclusive = small, poorly fitted or top-dose-only effect, or another doubt; inactive = no such curve, though single readings can be large; an effect the other way counts as inactive or inconclusive.

SMILES	IL-1B inflam inh	TDP1 block	TGFb inhibitor	HepG2 tox	DT40 TDP1 no CPT	TDP1 cell CPT
CCCN1C(=O)/C(=C/c2ccc(N3CCOCC3)cc2)NC1=S	22	1%	1%	-21%	15µM*	?
COc1ccccc1N1CCN(C(=O)C2CCCN(S(=O)(=O)c3ccc(C)cc3)C2)CC1 (centres undefined)	-26	1%	?	-48%	10µM*	16µM*
NS(=O)(=O)c1ccc(NC(=O)CSc2nc(Nc3ccccc3)nc(N3CCOCC3)n2)cc1	-18	4%	1%	-22%	16µM*	21µM*
C=CCN(CC=C)c1ccc(/C=C/c2ccnc3ccccc23)cc1	nt	nt	?	-39%	?	18µM*
O=C(Cc1ccccc1F)Nc1ccc(S(=O)(=O)Nc2ncccn2)cc1	-8	7%	-2%	4%	-23%	3%
COc1ccc(-n2c(=S)[nH]c3cc(C(=O)Nc4ccccc4OC)ccc3c2=O)c(OC)c1	-9	3%	?	-8%	?	-21%
CCc1nc(-n2[nH]c(=O)c3ccccc3c2=O)c2c3c(sc2n1)CCCC3	24	nt	?	-4%	3%	-7%
COC(=O)c1c(NC(=O)Cc2coc3ccc(C)cc23)sc2c1CCC2	nt	5%	-1%	-2%	?	?
Cc1ccc(NC(=O)CCCn2c(=O)c3cccn3c3cccnc32)c(Cl)c1	nt	10%	?	-2%	-22%	-12%
Cc1ccccc1NC(=O)Nc1nc(C(N)c2ccccc2)cs1 (centres undefined)	?	nt	0%	-12%	?	?
c1ccc(Cc2nnc3n2CCN(Cc2cnc(-c4ccccc4)s2)CC3)cc1	nt	nt	nt	nt	-15%	-20%
CCCCn1c(=NC(=O)c2cc3ccccc3o2)c(C(=O)OCC)cc2c(=O)n3ccccc3nc21	nt	6%	16%	-29%	-1%	-19%
O=C(CS(=O)(=O)c1cccc2nsnc12)Nc1cc(F)ccc1F	nt	5%	3%	-27%	-14%	-6%
COC(=O)COc1ccc2c(-c3ccc(OC)cc3)cc(=O)oc2c1	24	6%	5%	-7%	-2%	0.41µM*
COc1ccc(C[C@](C)(N)C(=O)O)cc1OC	3	nt	2%	-12%	2.3µM*	-25%
O=C(NCc1ccc2c(c1)OCO2)c1cc(-c2ccncc2)nc2ccccc12	3	3%	14%	3%	?	16µM*
Cc1ccc2c(CN(C)Cc3cccc(Cl)c3)cc(=O)oc2c1C	-12	nt	-14%	-34%	29µM*	?
CCOC(=O)C1Nc2c(F)cc(C)cc2C2c3ccccc3CC12 (centres undefined)	?	nt	?	-32%	?	?
O=C(Oc1cccc2cccnc12)c1cccc(N2C(=O)C3C4CCC(C4)C3C2=O)c1 (centres undefined)	-81*	0%	?	-32%	4.6µM*	4.1µM*
CCCCn1c(=NC(=O)c2cccnc2)c(C(=O)OCC)cc2c(=O)n3ccccc3nc21	5	2%	13%	-2%	16µM*	23µM*
O=S1(=O)c2cccc3cccc(c23)N1CCCN1CCN(c2ccc(F)cc2)CC1	nt	15%	nt	nt	21µM*	?
CC1(C(=O)NS(=O)(=O)Cc2ccccc2)CCN1C(=O)C1(c2ccc(Cl)cc2)CC1 (centres undefined)	43	nt	1%	-14%	-3%	2%
Cc1ccc(Nc2nc3ccccc3c(=O)s2)cc1C	0	4%	-37%	-21%	12µM*	16µM*
O=C(O)c1cccc(-c2ccc(/C=N/Nc3nn[nH]n3)o2)c1	3	-15%	23%	14%	2%	16%
C[C@@H](CN1C(=O)C(=O)NC[C@@H]1C)NC(=O)CC12CC3CC(CC(C3)C1)C2	24	nt	-4%	-26%	0%	-9%
SMILES	IL-1B inflam inh	TDP1 block	TGFb inhibitor	HepG2 tox	DT40 TDP1 no CPT	TDP1 cell CPT
Cc1ccc(Cc2c(-c3ccco3)nc3c4ccccc4ccn23)cc1	-6	nt	?	-47%	15µM*	18µM*
CCOc1ccc(NC(=O)C(=O)NCCc2sc(-c3ccc(C)cc3)nc2C)cc1	nt	0%	1%	-7%	nt	nt
O=C(COc1ccc(Cl)cc1Br)Nc1ccccc1N1CCCC1	-3	nt	-18%	-44%	?	21µM*
COc1ccc(/C=C/C(=O)NC(=S)NNC(=O)c2cccnc2)cc1OC	0	7%	-2%	-2%	-26%	-10%
CCC(Oc1ccccc1)C(=O)Nc1ccc(O)c(-c2nc3cc(C)ccc3o2)c1 (centres undefined)	nt	-2%	nt	-5%	?	-28%
CN=C1S/C(=C\c2ccc(O)c(OC)c2)C(=O)N1C	-24	nt	-14%	-28%	-20%	-3%
CCCC(=O)Nc1ccc(-c2nc3ncccc3o2)cc1	-26	nt	-5%	-6%	-11%	2%
CC(C)(C)c1cc(NCCCn2ccnc2)n2ncc(-c3ccc(Cl)cc3)c2n1	-86*	10%	?	22µM*	18µM*	?
N#Cc1nc(NC2CCCC2)c2ncn(-c3cc(F)cc(F)c3)c2n1	nt	-3%	nt	nt	nt	nt
Cc1ccc(S(=O)(=O)N(C)CCCC(=O)Nc2ccc(F)cc2)cc1	1	7%	-21%	-12%	-25%	21µM*
CCCc1cc(=O)oc2cc(OCC(=O)NCCN3CCOCC3)c(Cl)cc12	15	nt	-2%	3%	16µM*	23µM*
COc1ccc(C2=NOC(Cn3nc(C(=O)NCc4ccccc4OC)cc3-c3ccccc3)C2)cc1 (centres undefined)	3	1%	-15%	-30%	21µM*	23µM*
COc1ccc(CN2CC[C@H]3C=CC[C@@H](C(=O)Nc4ccccc4)[C@H]3C2=O)cc1OC	nt	nt	-13%	0%	10µM*!	?
COC(=O)CNC(=O)[C@@]1(Cc2ccccc2)C=C[C@@H](C)N1C(=O)c1ccccc1	nt	9%	nt	nt	nt	nt
